Results on 1 sequence are retold here after PMC7862700, “An all-to-all approach to the identification of sequence-specific readers for epigenetic DNA modifications on cytosine”.

Holding throughout (test): DAPPL (digital affinity profiling via proximity ligation, sequencing); 10 mM Tris-HCl pH 7.5, 50 mM NaCl, 1 mM DTT, 4% glycerol, room temperature, 30 min; GST-TFs on glutathione beads, 16-mer random dsDNA library, 0.1% formaldehyde crosslink after washing; high values mean tight binding
The target in test [1] is T1, FLI1 (Homo sapiens, UniProt Q01543 1-452).
T1 sequence: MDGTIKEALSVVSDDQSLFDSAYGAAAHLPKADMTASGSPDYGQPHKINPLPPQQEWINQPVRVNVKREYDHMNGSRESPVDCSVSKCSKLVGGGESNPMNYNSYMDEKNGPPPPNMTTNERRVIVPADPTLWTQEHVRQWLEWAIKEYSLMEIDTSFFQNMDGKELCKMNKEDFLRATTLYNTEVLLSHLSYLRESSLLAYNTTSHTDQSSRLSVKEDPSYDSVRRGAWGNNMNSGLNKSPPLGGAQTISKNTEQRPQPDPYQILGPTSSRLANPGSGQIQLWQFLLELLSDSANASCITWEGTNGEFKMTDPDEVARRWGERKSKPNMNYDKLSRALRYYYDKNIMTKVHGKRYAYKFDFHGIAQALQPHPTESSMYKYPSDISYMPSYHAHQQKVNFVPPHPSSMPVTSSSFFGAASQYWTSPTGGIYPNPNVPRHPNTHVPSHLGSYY
The conditions noted are these: protein: recombinant; tags: N-terminal GST; dsDNA, one strand shown. In outline:
(§1)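 Binding signal is given per hexamer as its read frequency for a factor divided by its frequency in the tag-only sample. GST-fused human transcription factors were expressed in yeast, captured on glutathione beads, barcoded with DNA and pooled with that sample, then incubated with 200 nmole of a 16-mer random double-stranded DNA library in Tris/NaCl/DTT/glycerol buffer for 30 min at room temperature. The pools were then washed, crosslinked, proximity-ligated, amplified by PCR and sequenced on an Illumina NextSeq500.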

Test [2] concerns the target T2, ELK1 (Homo sapiens, UniProt P19419 1-428).
T2 sequence: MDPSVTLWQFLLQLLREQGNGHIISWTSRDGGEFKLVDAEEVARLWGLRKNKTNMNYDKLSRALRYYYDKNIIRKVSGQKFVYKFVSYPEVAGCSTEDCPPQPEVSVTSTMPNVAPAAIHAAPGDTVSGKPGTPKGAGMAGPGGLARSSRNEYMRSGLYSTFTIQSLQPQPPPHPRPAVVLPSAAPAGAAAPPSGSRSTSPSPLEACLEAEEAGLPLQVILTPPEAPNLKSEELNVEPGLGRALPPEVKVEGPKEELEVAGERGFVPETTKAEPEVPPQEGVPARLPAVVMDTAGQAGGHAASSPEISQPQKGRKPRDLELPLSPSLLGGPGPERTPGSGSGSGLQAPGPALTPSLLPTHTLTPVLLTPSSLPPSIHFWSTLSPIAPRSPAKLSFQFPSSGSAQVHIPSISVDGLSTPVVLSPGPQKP
The conditions noted are these: protein: recombinant; tags: N-terminal GST; dsDNA, one strand shown. In outline:
as §1

Test [3] concerns the target T3, GABPA (Homo sapiens, UniProt Q06546 1-454).
T3 sequence: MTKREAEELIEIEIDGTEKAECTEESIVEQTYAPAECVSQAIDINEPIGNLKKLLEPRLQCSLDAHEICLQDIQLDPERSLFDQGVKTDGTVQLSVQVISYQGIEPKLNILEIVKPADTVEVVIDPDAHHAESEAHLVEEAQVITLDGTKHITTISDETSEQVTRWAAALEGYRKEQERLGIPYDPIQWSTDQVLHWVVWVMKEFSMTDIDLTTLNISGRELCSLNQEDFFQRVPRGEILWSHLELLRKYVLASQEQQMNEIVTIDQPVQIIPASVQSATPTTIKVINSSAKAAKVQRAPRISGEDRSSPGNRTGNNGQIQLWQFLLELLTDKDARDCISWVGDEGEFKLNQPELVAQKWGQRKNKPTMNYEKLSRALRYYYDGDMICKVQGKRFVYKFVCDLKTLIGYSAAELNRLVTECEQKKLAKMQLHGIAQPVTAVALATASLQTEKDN
The following applies: protein: recombinant; tags: N-terminal GST; dsDNA, one strand shown. In outline: as §1

For test [4], the target named is T4, ERG (Homo sapiens, UniProt P11308 1-479).
T4 sequence: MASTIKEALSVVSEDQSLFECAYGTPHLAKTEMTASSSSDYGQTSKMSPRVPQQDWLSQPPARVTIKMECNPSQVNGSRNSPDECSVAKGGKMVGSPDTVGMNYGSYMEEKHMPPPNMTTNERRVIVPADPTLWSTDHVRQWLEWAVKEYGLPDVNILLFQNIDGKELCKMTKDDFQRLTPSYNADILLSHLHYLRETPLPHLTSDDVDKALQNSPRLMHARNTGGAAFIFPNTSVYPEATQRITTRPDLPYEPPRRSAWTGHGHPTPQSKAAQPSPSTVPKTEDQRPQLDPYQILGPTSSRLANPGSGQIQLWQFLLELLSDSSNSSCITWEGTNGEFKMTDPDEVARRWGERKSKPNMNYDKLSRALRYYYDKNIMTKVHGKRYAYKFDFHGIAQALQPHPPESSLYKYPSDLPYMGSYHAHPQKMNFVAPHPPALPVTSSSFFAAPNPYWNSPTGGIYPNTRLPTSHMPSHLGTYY
The conditions noted are these: protein: recombinant; tags: N-terminal GST; dsDNA, one strand shown. An outline of the steps: as §1

The target of test [5] is ELF1 (Homo sapiens, UniProt P32519 1-619). The following applies: protein: recombinant; tags: N-terminal GST; dsDNA, one strand shown. In outline: as §1
Test [6] concerns the target T5, EHF (Homo sapiens, UniProt Q9NZC4 1-300).
T5 sequence: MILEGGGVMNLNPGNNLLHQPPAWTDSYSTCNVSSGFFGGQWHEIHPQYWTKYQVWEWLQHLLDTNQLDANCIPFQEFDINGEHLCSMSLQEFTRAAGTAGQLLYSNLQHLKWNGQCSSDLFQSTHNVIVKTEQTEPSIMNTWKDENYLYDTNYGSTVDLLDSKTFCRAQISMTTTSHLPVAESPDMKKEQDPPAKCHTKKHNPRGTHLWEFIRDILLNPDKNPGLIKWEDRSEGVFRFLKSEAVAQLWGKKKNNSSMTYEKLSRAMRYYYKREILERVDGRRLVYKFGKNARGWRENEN
The conditions noted are these: protein: recombinant; tags: N-terminal GST; dsDNA, one strand shown. An outline of the steps: as §1

Test [7] concerns the target SPI1 (Homo sapiens, UniProt P17947 1-270). The following applies: protein: recombinant; tags: N-terminal GST; dsDNA, one strand shown. In outline:
as §1

The target in test [8] is SPIB (Homo sapiens, UniProt Q01892 1-262). The conditions noted are these: protein: recombinant; tags: N-terminal GST; dsDNA, one strand shown. In outline:
as §1

In test [9] the target is T6, ELK3 (Homo sapiens, UniProt P41970 1-407).
T6 sequence: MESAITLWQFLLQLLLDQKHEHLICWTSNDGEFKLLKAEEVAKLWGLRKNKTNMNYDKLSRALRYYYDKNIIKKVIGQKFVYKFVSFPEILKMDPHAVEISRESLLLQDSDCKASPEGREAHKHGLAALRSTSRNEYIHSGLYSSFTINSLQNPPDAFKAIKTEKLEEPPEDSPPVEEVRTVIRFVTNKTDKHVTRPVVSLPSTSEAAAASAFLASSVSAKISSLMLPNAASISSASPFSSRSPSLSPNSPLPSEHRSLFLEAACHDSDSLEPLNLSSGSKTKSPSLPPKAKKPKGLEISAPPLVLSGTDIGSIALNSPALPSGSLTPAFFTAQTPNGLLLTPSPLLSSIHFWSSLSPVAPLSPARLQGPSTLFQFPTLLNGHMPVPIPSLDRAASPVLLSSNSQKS
The following applies: protein: recombinant; tags: N-terminal GST; dsDNA, one strand shown. In outline:
as §1

Test [10] addresses T7, FEV (Homo sapiens, UniProt Q99581 1-238).
T7 sequence: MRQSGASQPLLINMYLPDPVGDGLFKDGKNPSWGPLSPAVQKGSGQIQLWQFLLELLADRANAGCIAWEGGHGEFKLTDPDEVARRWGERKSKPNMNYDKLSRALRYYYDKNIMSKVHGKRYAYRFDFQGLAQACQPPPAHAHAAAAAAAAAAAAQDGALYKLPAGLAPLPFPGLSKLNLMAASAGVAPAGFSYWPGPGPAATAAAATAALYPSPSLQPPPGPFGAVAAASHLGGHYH
The following applies: protein: recombinant; tags: N-terminal GST; dsDNA, one strand shown. In outline:
as §1

Test [11] concerns the target ETV5 (Homo sapiens, UniProt P41161 1-510). The conditions noted are these: protein: recombinant; tags: N-terminal GST; dsDNA, one strand shown. An outline of the steps:
as §1

Test [12] has as its target HSF1 (Homo sapiens, UniProt Q00613 1-529). The conditions noted are these: protein: recombinant; tags: N-terminal GST; chain copies: 3; dsDNA, one strand shown. In outline:
as §1

Test [13] deals with T8, SPIC (Homo sapiens, UniProt Q8N5J4 1-248).
T8 sequence: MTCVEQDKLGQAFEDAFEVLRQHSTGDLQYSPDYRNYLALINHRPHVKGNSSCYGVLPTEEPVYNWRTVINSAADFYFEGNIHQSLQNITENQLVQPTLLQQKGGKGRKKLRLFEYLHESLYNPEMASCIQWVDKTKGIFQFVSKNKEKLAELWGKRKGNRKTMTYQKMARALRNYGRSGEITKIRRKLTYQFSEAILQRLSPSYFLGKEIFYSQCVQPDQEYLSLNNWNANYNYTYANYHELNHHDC
The following applies: protein: recombinant; tags: N-terminal GST; dsDNA, one strand shown. In outline:
as §1

The target of test [14] is ELF4 (Homo sapiens, UniProt Q99607 1-663). The following applies: protein: recombinant; tags: N-terminal GST; dsDNA, one strand shown. In outline: as §1
Test [15] addresses T9, ELK4 (Homo sapiens, UniProt P28324-2 1-405).
T9 sequence: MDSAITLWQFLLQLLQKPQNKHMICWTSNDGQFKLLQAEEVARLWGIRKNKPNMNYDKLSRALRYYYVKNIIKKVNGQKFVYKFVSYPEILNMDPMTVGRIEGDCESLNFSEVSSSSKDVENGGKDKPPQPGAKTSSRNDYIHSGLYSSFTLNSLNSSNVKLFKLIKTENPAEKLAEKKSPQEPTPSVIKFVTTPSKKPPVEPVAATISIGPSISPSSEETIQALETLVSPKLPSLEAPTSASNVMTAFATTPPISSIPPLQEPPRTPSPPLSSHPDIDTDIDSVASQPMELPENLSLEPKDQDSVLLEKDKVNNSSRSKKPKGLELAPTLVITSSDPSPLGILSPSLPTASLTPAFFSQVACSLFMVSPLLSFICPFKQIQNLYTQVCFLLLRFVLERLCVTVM
The conditions noted are these: protein: recombinant; tags: N-terminal GST; dsDNA, one strand shown. An outline of the steps: as §1

Test [16] concerns the target T10, ETV2 (Homo sapiens, UniProt O00321 1-342).
T10 sequence: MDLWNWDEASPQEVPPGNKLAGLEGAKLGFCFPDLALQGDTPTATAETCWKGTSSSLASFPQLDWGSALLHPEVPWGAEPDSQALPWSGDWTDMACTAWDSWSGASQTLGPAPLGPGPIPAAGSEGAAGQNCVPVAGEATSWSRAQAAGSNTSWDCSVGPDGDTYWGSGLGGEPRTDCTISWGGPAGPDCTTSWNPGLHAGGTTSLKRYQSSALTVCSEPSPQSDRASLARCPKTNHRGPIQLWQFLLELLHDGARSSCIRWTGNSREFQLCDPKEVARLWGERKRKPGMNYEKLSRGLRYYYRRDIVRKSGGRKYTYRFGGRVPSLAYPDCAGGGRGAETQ
The following applies: protein: recombinant; tags: N-terminal GST; dsDNA, one strand shown. An outline of the steps:
as §1

For test [17], the target named is T11, ELF3 (Homo sapiens, UniProt P78545 1-371).
T11 sequence: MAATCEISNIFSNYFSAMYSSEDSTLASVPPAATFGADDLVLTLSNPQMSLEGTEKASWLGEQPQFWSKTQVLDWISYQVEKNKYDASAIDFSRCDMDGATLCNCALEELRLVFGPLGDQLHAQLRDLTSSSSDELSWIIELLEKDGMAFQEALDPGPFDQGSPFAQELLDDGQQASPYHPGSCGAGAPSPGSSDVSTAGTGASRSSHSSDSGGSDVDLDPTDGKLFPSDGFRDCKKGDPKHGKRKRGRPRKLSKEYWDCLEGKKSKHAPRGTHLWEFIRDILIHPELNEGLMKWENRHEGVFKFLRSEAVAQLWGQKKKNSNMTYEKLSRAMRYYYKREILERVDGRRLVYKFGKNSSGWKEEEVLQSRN
The following applies: protein: recombinant; tags: N-terminal GST; dsDNA, one strand shown. An outline of the steps:
as §1

Test [18] has as its target CRX (Homo sapiens, UniProt O43186 1-299). The conditions noted are these: protein: recombinant; tags: N-terminal GST; dsDNA, one strand shown. An outline of the steps:
as §1

The target in test [19] is ETV1 (Homo sapiens, UniProt P50549 1-477). The conditions noted are these: protein: recombinant; tags: N-terminal GST; dsDNA, one strand shown. An outline of the steps: as §1
ETV1, sequence (P50549 whole entry): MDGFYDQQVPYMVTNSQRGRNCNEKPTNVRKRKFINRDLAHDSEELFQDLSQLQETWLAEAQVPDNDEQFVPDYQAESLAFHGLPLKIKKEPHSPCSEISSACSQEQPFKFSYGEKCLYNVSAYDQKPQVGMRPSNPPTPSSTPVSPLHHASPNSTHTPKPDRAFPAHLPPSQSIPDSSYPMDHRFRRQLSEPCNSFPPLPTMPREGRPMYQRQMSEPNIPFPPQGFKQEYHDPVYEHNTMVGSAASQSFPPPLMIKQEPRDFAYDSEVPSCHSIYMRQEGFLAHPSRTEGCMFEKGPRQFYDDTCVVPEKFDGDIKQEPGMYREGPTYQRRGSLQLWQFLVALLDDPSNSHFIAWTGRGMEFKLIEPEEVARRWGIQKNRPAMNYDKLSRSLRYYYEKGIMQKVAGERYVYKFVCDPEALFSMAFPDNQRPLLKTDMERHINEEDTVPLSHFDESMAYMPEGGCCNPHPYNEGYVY

CRX, sequence (O43186 whole entry): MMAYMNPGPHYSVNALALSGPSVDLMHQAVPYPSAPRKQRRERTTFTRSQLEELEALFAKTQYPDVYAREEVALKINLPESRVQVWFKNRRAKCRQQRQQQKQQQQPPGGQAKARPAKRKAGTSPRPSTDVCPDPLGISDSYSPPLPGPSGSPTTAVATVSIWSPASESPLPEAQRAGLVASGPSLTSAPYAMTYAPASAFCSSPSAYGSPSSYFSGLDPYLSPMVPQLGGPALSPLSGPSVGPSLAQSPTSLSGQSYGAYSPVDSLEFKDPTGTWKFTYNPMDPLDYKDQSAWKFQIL
ELF1, sequence (P32519 whole entry): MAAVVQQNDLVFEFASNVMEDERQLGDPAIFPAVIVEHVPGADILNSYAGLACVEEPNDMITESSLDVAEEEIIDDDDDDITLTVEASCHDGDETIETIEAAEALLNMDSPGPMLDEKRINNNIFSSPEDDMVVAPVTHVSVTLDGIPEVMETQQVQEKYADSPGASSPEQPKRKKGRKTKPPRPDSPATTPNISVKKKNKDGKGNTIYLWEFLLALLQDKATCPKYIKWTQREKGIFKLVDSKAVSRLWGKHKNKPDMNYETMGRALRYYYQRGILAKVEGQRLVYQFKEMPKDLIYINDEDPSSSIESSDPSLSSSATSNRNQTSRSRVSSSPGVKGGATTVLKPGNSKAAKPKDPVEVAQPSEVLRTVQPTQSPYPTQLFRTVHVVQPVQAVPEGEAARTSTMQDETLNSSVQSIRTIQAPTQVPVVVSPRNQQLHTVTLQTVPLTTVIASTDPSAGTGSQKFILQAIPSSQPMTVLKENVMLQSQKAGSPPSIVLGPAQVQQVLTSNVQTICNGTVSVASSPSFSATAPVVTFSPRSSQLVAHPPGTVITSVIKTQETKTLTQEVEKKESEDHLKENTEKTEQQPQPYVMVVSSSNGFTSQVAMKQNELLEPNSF
ETV5, sequence (P41161 whole entry): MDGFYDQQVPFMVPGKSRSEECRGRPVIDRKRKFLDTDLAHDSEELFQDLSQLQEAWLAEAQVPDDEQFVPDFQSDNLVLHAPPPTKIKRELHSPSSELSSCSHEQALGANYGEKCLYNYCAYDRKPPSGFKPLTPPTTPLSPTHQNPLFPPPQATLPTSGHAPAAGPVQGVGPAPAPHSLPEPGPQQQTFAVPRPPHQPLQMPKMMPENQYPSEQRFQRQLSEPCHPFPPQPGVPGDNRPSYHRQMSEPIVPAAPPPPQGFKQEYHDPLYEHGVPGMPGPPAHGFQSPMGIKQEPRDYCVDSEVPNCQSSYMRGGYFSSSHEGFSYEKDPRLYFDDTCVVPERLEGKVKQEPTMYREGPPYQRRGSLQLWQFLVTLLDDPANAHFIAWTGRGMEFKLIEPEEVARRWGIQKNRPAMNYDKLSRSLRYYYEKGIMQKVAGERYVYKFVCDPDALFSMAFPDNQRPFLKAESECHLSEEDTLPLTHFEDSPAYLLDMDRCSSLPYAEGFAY
HSF1, sequence (Q00613 whole entry): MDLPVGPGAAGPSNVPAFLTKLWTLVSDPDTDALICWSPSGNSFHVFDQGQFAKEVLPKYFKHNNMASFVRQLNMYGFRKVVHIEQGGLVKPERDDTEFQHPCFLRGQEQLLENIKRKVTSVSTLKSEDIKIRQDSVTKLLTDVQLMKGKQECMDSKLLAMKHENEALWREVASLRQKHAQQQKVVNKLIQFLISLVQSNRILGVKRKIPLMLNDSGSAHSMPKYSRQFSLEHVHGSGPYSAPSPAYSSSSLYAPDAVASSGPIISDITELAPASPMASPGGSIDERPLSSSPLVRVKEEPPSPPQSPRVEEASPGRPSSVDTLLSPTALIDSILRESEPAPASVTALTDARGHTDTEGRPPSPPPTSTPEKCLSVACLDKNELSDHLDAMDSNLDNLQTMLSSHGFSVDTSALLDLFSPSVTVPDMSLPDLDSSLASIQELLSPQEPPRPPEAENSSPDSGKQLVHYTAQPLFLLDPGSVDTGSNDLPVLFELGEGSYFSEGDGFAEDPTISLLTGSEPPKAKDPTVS
SPIB, sequence (Q01892 whole entry): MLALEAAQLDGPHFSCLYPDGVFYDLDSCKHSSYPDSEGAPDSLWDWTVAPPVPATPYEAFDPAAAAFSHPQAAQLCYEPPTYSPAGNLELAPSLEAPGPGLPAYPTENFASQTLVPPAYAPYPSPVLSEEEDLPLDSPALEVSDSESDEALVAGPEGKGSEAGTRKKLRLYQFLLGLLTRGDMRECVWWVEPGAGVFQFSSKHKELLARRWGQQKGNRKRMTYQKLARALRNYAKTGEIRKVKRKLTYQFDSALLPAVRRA
ELF4, sequence (Q99607 whole entry): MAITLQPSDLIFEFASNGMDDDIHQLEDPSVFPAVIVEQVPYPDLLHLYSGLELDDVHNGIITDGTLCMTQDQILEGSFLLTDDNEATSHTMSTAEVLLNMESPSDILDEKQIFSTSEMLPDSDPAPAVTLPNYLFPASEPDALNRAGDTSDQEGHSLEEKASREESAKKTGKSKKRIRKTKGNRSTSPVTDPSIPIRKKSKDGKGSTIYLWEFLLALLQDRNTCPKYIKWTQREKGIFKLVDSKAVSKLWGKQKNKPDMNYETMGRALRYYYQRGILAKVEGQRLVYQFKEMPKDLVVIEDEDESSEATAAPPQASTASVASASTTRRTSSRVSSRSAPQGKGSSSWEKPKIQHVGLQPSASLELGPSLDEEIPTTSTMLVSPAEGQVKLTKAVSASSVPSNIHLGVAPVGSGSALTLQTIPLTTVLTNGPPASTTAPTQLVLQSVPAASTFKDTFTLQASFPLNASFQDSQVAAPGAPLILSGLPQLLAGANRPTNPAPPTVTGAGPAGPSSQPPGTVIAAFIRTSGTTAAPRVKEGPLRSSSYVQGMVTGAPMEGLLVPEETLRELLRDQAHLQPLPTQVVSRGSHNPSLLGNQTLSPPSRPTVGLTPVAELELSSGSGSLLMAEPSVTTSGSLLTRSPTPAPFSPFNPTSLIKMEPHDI

Consider ACTGAA, for which the binding signal is 1.07 fold enrichment (6-mer frequency, TF over GST control) in [1]; 1.27 fold enrichment (6-mer frequency, TF over GST control) in test [2]; 1.24 fold enrichment (6-mer frequency, TF over GST control) in test [3]; 1.11 fold enrichment (6-mer frequency, TF over GST control) in test [4]; 1.2 fold enrichment (6-mer frequency, TF over GST control) in test [5]; 1.1 fold enrichment (6-mer frequency, TF over GST control) in test [6]. In addition, the binding signal in [7] was 1.23 fold enrichment (6-mer frequency, TF over GST control); in [8], 1.07 fold enrichment (6-mer frequency, TF over GST control); in test [9], 1.09 fold enrichment (6-mer frequency, TF over GST control); in test [10] it was 1.19 fold enrichment (6-mer frequency, TF over GST control); in [11] it was 1.19 fold enrichment (6-mer frequency, TF over GST control); in test [12], 1.08 fold enrichment (6-mer frequency, TF over GST control). The binding signal is 1.31 fold enrichment (6-mer frequency, TF over GST control) in [13]; 1.13 fold enrichment (6-mer frequency, TF over GST control) in test [14]; 1.16 fold enrichment (6-mer frequency, TF over GST control) in test [15]; 1.05 fold enrichment (6-mer frequency, TF over GST control) in test [16]; 1.37 fold enrichment (6-mer frequency, TF over GST control) in test [17]; 1.04 fold enrichment (6-mer frequency, TF over GST control) in [18]. The binding signal in [19] is 1.19 fold enrichment (6-mer frequency, TF over GST control).
